Among all 400,000 compounds or so, about 2,100 (0.53%) were called active. About 14% were inconclusive and are not listed. This is one part of a sample in which actives are shown more often than they occur. The rule behind the calls is not given here.
These compounds were tested against Ataxin-2 (Homo sapiens) (UniProt Q99700) (assay: qHTS for Inhibitors of ATXN expression.).
Chain of Ataxin-2 (Homo sapiens) (Q99700 whole entry): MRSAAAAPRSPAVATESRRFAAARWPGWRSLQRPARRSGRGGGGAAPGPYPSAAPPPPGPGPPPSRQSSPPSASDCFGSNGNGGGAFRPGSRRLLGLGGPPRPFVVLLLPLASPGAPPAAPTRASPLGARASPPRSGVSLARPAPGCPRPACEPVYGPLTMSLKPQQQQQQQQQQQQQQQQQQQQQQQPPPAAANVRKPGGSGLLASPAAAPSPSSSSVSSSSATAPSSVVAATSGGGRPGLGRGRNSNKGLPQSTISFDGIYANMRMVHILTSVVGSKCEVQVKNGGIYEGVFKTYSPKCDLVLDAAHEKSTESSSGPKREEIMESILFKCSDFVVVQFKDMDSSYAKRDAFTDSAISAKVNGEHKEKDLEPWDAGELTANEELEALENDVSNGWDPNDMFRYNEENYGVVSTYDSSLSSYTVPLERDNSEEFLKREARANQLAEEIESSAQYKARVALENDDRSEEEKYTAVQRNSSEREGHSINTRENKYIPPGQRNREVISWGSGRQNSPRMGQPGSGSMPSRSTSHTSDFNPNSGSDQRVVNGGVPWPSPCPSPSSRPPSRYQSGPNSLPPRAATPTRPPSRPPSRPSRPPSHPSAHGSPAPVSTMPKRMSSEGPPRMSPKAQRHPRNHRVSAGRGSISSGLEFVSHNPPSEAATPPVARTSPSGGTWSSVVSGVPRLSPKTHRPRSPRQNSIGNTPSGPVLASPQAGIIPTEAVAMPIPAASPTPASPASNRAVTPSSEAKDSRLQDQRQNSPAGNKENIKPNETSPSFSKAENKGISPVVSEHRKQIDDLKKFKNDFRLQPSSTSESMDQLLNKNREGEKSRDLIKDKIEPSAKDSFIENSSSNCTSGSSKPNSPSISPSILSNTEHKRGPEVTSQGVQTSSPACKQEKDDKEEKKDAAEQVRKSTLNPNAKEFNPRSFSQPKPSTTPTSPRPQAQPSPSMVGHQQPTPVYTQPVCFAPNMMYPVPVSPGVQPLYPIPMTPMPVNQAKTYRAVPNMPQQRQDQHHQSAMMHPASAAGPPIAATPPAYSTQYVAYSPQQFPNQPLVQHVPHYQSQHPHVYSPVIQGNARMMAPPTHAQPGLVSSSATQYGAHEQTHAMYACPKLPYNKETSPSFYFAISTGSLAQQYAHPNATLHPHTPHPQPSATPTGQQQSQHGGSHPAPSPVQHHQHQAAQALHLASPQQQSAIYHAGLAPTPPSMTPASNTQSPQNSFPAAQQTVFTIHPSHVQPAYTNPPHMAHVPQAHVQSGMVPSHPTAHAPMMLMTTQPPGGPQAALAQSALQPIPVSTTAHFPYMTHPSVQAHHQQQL
Format: functional
With CCn1nc(NC(=O)COC)c2cc3cc(C)ccc3nc21 the Potency was “inactive”.
In the case of OCCNc1nc(-c2ccccc2)c2cc(Cl)ccc2n1, the Potency is reported as “inactive”.
With COc1ccc(C(=O)c2sc3nc(-c4ccccc4)ccc3c2N)cc1 the Potency was “inactive”.
O=C1C=CC(=O)N1c1ccc(N2CCCCC2)cc1 was tested, and the Potency was 39.8 µM (active).
With FC(F)(F)c1nnc(-c2ccccc2)nc1Sc1ccc(Cl)cc1 the Potency was 35.5 µM (active).
CN1C(=O)c2cccc3c(S(=O)(=O)N(C)C)ccc1c23 was tested, and the Potency was “inactive”.
For COc1ccc(C2CC(c3ccccc3Cl)=NN2c2ccc(S(N)(=O)=O)cc2)cc1 (stereo not drawn), the Potency was “inactive”.
For CN1CCCN(C(=O)/C=C/c2ccc(Cl)cc2Cl)CC1, the Potency was “inactive”.
C=CCNC(=O)C1CC(=O)N(c2ccc(OCC(=O)N3CCCC3)cc2)C1 (stereo not drawn) was tested, and the Potency was “inactive”.
CCN1CCCC(OC(=O)c2cc(-c3ccc(C)cc3)nc3ccccc23)C1 (stereo not drawn) was tested, and the Potency was “inactive”.
For O=S(=O)(CCc1ccncc1)Cc1ccc2c3c(cccc13)CC2, the Potency was “inactive”.
For Cc1cccc(OCC(O)Cn2c(=N)n(CCN3CCCCC3)c3ccccc32)c1 (stereo not drawn), the Potency was 39.8 µM (active).
CCCCN(C)S(=O)(=O)c1ccc(C(=O)Nc2sc3c(c2C(=O)OCC)CCN(C(C)C)C3)cc1 was tested, and the Potency was “inactive”.
For Cn1ncc(Oc2ccc([N+](=O)[O-])cc2)c(Cl)c1=O, the Potency was “inactive”.
With Cc1ccc(N2C(=O)CC(Sc3nc4ccccc4o3)C2=O)cc1Cl (stereo not drawn) the Potency was 39.8 µM (active).
For CN(C(=O)COC(=O)/C=C/c1ccc2ccccc2n1)C1CCS(=O)(=O)C1 (stereo not drawn), the Potency was “inactive”.
Cc1ccc2nc3c(cc(C(=O)NCC4CCCO4)c(=N)n3CCCOC(C)C)c(=O)n2c1 (stereo not drawn) was tested, and the Potency was “inactive”.
With CCCCn1nc(NC(=O)CCC)c2cc3cc(OC)ccc3nc21 the Potency was “inactive”.
In the case of O=C(OCc1ccccc1)c1ccc(NCc2cc(O)ccc2O)cc1, the Potency is reported as 8.91 µM (active).
With Oc1ccc(N=Nc2n[nH]c(-c3ccc(Cl)cc3)n2)cc1 the Potency was 35.5 µM (active).
In the case of CCCCCCN1C=C/C(=C\C=C(C#N)C#N)c2ccccc21, the Potency is reported as 20 µM (active).
In the case of CN1C=CC(=C[N+](=O)[O-])N(C)C1=O, the Potency is reported as 17.8 µM (active).
With O=C(N/N=C/c1cn(CCOc2ccccc2)c2ccccc12)c1ccncc1 the Potency was “inactive”.
With CCOC(=O)c1cnc2ccc(C)cc2c1Nc1ccc(N(CC)CC)cc1 the Potency was 28.2 µM (active).
With CC1=C(C(=O)Nc2ccc(Cl)cc2)C(c2ccc(C(F)(F)F)cc2)n2nnnc2N1 (stereo not drawn) the Potency was 28.2 µM (active).
For Cn1cc(CN2CCN(Cc3ccc4c(c3)OCO4)CC2)c(-c2ccccc2F)n1, the Potency was “inactive”.
In the case of NNC(=O)c1sccc1OCc1ccc(Cl)cc1Cl, the Potency is reported as “inactive”.
For CC(NC(=O)CNC(=O)C(Cc1ccccc1)NC(=O)OCc1ccccc1)C(N)=O (stereo not drawn), the Potency was “inactive”.
COc1ccc(-c2nc(CN3CCC(C(=O)NC4CCCc5ccccc54)CC3)c(C)o2)cc1OC (stereo not drawn) was tested, and the Potency was “inactive”.
For Cc1sc(NC(=O)c2ccccc2)c(C(c2ccc(Cl)cc2)N2CCN(CCO)CC2)c1C (stereo not drawn), the Potency was 28.2 µM (active).
With O=[N+]([O-])c1cc2c(cc1/C=N/n1cnnc1)OCO2 the Potency was “inactive”.
In the case of O=S(=O)(O)c1ccc(SCc2ccccc2)nc1, the Potency is reported as “inactive”.
O=C(NNc1ccccc1)/C(=C\c1cccnc1)NC(=O)c1ccccc1 was tested, and the Potency was “inactive”.
For COC(=O)c1ccc(-c2sc3nc(N4CCOCC4)c4c(c3c2N)CCCC4)o1, the Potency was “inactive”.
With N#Cc1ccc(C(=O)CSc2nnc(O)n2-c2cccnc2)cc1 the Potency was “inactive”.
For O=C(OCC(=O)N1CCCC1)c1c[nH]c2ccccc12, the Potency was “inactive”.
COc1ccc(NC(=O)c2cc(S(=O)(=O)N3CCCC3)ccc2C)cn1 was tested, and the Potency was “inactive”.
In the case of Cc1nn(Cc2ccccc2Cl)c(Cl)c1/C=C/C(=O)OCC(=O)NC1CCS(=O)(=O)C1 (stereo not drawn), the Potency is reported as “inactive”.
Cc1nnc(N2CCCC(C(=O)NCCN(C)C)C2)c2nn(-c3ccccc3)c(C)c12 (stereo not drawn) was tested, and the Potency was 44.7 µM (active).
CC(=O)Nc1ccc(S(=O)(=O)[N-]c2nc3ccccc3nc2-[n+]2ccc(NC(=O)c3ccc(F)cc3)cc2)cc1 was tested, and the Potency was “inactive”.
N=c1c(C(=O)NCC2CCCO2)cc2c(=O)n3ccccc3nc2n1Cc1ccccc1 (stereo not drawn) was tested, and the Potency was “inactive”.
In the case of CCOc1ccccc1N(C)C(=O)c1cc2c(=O)n(CC)c3ccccc3c2s1, the Potency is reported as 39.8 µM (active).
Cc1c(Cc2ccccc2)c(=O)oc2cc(OC(=O)c3ccccc3)ccc12 was tested, and the Potency was “inactive”.
COc1ccc(-n2cc(-c3ccccc3)c3c(NN4CCOCC4)ncnc32)cc1 was tested, and the Potency was “inactive”.
CS(=O)(=O)c1ccc(C(=O)OCC(=O)NC(=O)C2CCCCC2)cc1[N+](=O)[O-] was tested, and the Potency was 35.5 µM (active).
For Cc1sc2nc(-c3ccccn3)nc(O)c2c1-c1ccccc1, the Potency was “inactive”.
For Fc1ccc(-c2ncc3ccccn23)cc1, the Potency was “inactive”.
Cc1ccc(C)c(-n2c(=O)c(C#N)cc3c(=O)n4ccccc4nc32)c1 was tested, and the Potency was “inactive”.
For Oc1ccc(Cl)cc1/C=N/c1ccc2c3c(cccc13)CC2, the Potency was “inactive”.
COc1cc(OC)c2cc(C(=O)N/N=C/c3ccccc3O)[nH]c2c1 was tested, and the Potency was “inactive”.
With CCN1CCN(Cc2ccc(NC(=O)c3ccc(C)c(NC(=O)c4cncc(-c5cccs5)c4)c3)cc2C(F)(F)F)CC1 the Potency was 20 µM (active).
With COc1ccc(CCNC(=O)CN(c2ccccc2)S(C)(=O)=O)cc1 the Potency was “inactive”.
For COCCCn1c(C(=O)NC2CCCCC2)cc2c(=O)n3cccc(C)c3nc21, the Potency was “inactive”.
For Cc1ccc(-n2cc(CNCCCN3CCCC3=O)c(-c3ccc(F)cc3)n2)cc1, the Potency was 25.1 µM (active).
c1ccc(-c2cc(-c3ccc(N4CCOCC4)cc3)nc3ccccc23)cc1 was tested, and the Potency was “inactive”.
For CCCN1C(=O)c2cccc3c(N4CCCCC4)ccc(c23)C1=O, the Potency was “inactive”.
In the case of CCN1C(=O)c2cccc3c(Cl)ccc(c23)C1=O, the Potency is reported as “inactive”.
CC(C)c1ccc(NC2=NC(=N)c3ccccc32)cc1 was tested, and the Potency was 39.8 µM (active).
CCCn1c(=O)n(CC(=O)NCC2CCCO2)c(=O)c2c3c(sc21)COC(C)(C)C3 (stereo not drawn) was tested, and the Potency was “inactive”.
In the case of COc1ccc(-c2cnc(C(N)=O)c(O)n2)cc1, the Potency is reported as “inactive”.
CCCCc1c(-c2ccc(OC)cc2)ncn1CCc1ccccc1OC was tested, and the Potency was 39.8 µM (active).
For CC1=C(C(=O)N2CCCC(C(=O)c3cccc(C(F)(F)F)c3)C2)OCCO1 (stereo not drawn), the Potency was “inactive”.
In the case of COc1ccc(CCN(Cc2cc3cc(C)ccc3nc2O)C(C)=O)cc1OC, the Potency is reported as “inactive”.
In the case of Cc1cc(C(=O)NNc2c(Cl)cccc2Cl)no1, the Potency is reported as “inactive”.
COCCN(CCOC)C(=O)CSc1ccc(S(=O)(=O)N2CCN(C)CC2)cn1 was tested, and the Potency was “inactive”.
COc1ccccc1N1CCN(c2nc(CNC(=O)c3ccc4c(c3)OCO4)nc3ccccc23)CC1 was tested, and the Potency was 28.2 µM (active).
Cc1nc(-c2ccc(S(=O)(=O)Nc3cc(S(=O)(=O)N(C)C)ccc3C)s2)cs1 was tested, and the Potency was “inactive”.
In the case of O=c1c2ccccc2[nH]c(=S)n1Cc1ccc2c(c1)OCO2, the Potency is reported as “inactive”.
In the case of CC1CCCCN1CCCNC(=O)c1[nH]c2ccccc2c1Sc1ccc(Cl)cc1 (stereo not drawn), the Potency is reported as 39.8 µM (active).
COc1ccc(S(=O)(=O)NCc2ccco2)cc1C(=O)N1CCOCC1 was tested, and the Potency was “inactive”.
In the case of CCC1CCCCN1S(=O)(=O)c1ccc(C(=O)Nc2sc3c(c2C(=O)NC)CCC3)cc1 (stereo not drawn), the Potency is reported as “inactive”.
N#Cc1cc2c(=O)n3ccccc3nc2n(Cc2cccnc2)c1=O was tested, and the Potency was “inactive”.
CCCCN1C(C(=O)Nc2cc(C)on2)=C(O)c2ccccc2S1(=O)=O was tested, and the Potency was “inactive”.
CN1C2CCC1/C(=C/c1cccn1C)C(=O)/C2=C\c1cccn1C was tested, and the Potency was “inactive”.
O=c1c2c(-c3ccccc3)csc2nc2c3ccccc3c(NCCN3CCOCC3)nn12 was tested, and the Potency was “inactive”.
In the case of CN1C(=O)c2cccc3c(N(C)C)ccc(c23)C1=O, the Potency is reported as “inactive”.
COCCn1c(SCC(=O)NC2CCCCC2)nnc1-c1ccncc1 was tested, and the Potency was “inactive”.
For C[C@@H]1CN([C@H](C)CO)C(=O)c2cccc(NC(=O)Nc3ccc(C(F)(F)F)cc3)c2O[C@H]1CN(C)S(=O)(=O)c1cccs1, the Potency was 28.2 µM (active).
For CCCCCC(=O)N1C[C@@H](n2cc(COC(=O)c3ccccc3)nn2)[C@H](O)C[C@@H]1c1ccc(Cl)cc1, the Potency was 31.6 µM (active).
C=CCNc1nc2ccccc2nc1NS(=O)(=O)c1ccc(F)cc1 was tested, and the Potency was “inactive”.
With CNC(=O)c1c(NC(=O)c2ccc(S(=O)(=O)N3CCCC(C)C3)cc2)sc2c1CCC2 (stereo not drawn) the Potency was “inactive”.
In the case of O=C(NOC(=O)c1c(F)cccc1Cl)c1ccc(Cl)c(Cl)c1, the Potency is reported as “inactive”.
O=C(NCc1ccncc1)c1ccc(NS(=O)(=O)c2ccc(F)cc2)cc1 was tested, and the Potency was “inactive”.
Cc1c(/N=C2\C=CC(=O)c3ccccc32)c(=O)n(-c2ccccc2)n1C was tested, and the Potency was “inactive”.
With O=C(Cc1ccccc1)Nc1nc(-c2ccc(F)c(F)c2)cs1 the Potency was “inactive”.
With CCOC(=O)/C(=C\C=C1/Sc2ccccc2N1CC)C(C)=O the Potency was “inactive”.
For CCc1nc2ccc(C(=O)Nc3ccc(OC)c(OC)c3)cn2c1N(C)CCC(C)C, the Potency was 31.6 µM (active).
COc1ccc(CCNC2CCc3ccccc3C2)cc1 (stereo not drawn) was tested, and the Potency was “inactive”.
For O=C(Nc1ccn(CCCN2CCN(Cc3cccc4ccccc34)CC2)c(=O)n1)OCc1ccccc1, the Potency was 14.1 µM (active).
COc1ccc(-c2nc3ccc(C)cn3c2Cc2cccc(Cl)c2)cc1OC was tested, and the Potency was 35.5 µM (active).
With CC(C)CC(COCc1cccc(Cl)c1)N1CCN(C(=O)c2ccc(C(F)(F)F)cc2)CCC1=O (stereo not drawn) the Potency was 39.8 µM (active).
In the case of O=C(O)CSc1nnc(-c2cccc(S(=O)(=O)N3CCOCC3)c2)n1-c1ccc(F)cc1, the Potency is reported as “inactive”.
With COc1ccc(C2NS(=O)(=O)N=C2N)cc1 (stereo not drawn) the Potency was “inactive”.
For CCN1CCN(Cc2c(O)ccc3c2O/C(=C\c2ccccc2)C3=O)CC1, the Potency was “inactive”.
For Cc1ccc(C(=O)Nc2nc(C(N)Cc3ccc(C(F)(F)F)cc3)cs2)cc1 (stereo not drawn), the Potency was 39.8 µM (active).
For CCCCc1c(-c2cccc(F)c2)ncn1CCc1ccccc1OC, the Potency was 39.8 µM (active).
CCN(CC)Cc1c(O)ccc2cc(-c3nc4ccccc4n3C)c(=O)oc12 was tested, and the Potency was “inactive”.
With Cc1cc(OCCn2c(C3CC(=O)N(Cc4ccc(F)cc4)C3)nc3ccccc32)ccc1Cl (stereo not drawn) the Potency was 39.8 µM (active).

Source: ChEMBL document CHEMBL1201862, “PubChem BioAssay data set” (2004)
